Laboratory results as given in PubChem BioAssay (EPA / NIEHS).
Where “and” joins values, the source holds several entries; their conditions need not be identical. Equal values may be shown once. Where a structure was tested more than once in an assay, its records may differ in their call. Calls of active or inactive are those of the source. Rule for the calls: active = hit-call score of the fitted dose curve at least 0.9, where 1 is the maximum; inactive = score below 0.9.

Tests used:
[1] = BSK_CASM3C_SRB: Viability Assessment in the BioMAP Diversity Plus: CASM3C Assay (AID 2283050); details: primary human coronary artery smooth muscle cells
[2] = read-out: Thrombomodulin, THBD (gene 7056); assay: BSK_CASM3C_Thrombomodulin: BioMAP Diversity Plus: CASM3C Assay for Thrombomodulin Biomarker Activity (AID 2283051); details: primary human coronary artery smooth muscle cells; actives raise or lower the signal;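 note: thrombomodulin protein level measured by ELISA 24 h after dosing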
[3] = read-out: Tissue Factor, F3 (gene 2152); assay: BSK_CASM3C_TissueFactor: BioMAP Diversity Plus: CASM3C Assay for Tissue Factor Biomarker Activity (AID 2283052); details: primary human coronary artery smooth muscle cells; actives raise or lower the signal;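 note: cell surface tissue factor protein level read by ELISA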
[4] = read-out: Interferon-gamma inducible Protein 10 (IP10), CXCL10 (gene 3627); assay: BSK_hDFCGF_IP10: BioMAP Diversity Plus: hDFCGF Assay for Interferon-gamma inducible Protein 10 (IP10) Biomarker Activity (AID 2283053); details: primary human foreskin fibroblasts; actives raise or lower the signal
How it was run: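 IP-10 levels, quantified by ELISA, are taken from human foreskin fibroblast cultures 24 h after chemical treatment, with DMSO serving as negative control and baseline for bidirectional analysis.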

[5] = read-out: Urokinase-type plasminogen activator receptor (uPAR), PLAUR (gene 5329); assay: BSK_CASM3C_uPAR: BioMAP Diversity Plus: CASM3C Assay for Urokinase-type plasminogen activator receptor (uPAR) Biomarker Activity (AID 2283054); details: primary human coronary artery smooth muscle cells; actives raise or lower the signal;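 note: cell-surface uPAR protein level quantified by ELISA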
[6] = read-out: Vascular cell adhesion molecule 1 (VCAM1), VCAM1 (gene 7412); assay: BSK_CASM3C_VCAM1: BioMAP Diversity Plus: CASM3C Assay for Vascular cell adhesion molecule 1 (VCAM1) Biomarker Activity (AID 2283055); details: primary human coronary artery smooth muscle cells; actives raise or lower the signal;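 note: VCAM-1 protein level quantified by ELISA on the cells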
[7] = read-out: Collagen III, COL3A1 (gene 1281); assay: BSK_hDFCGF_CollagenIII: BioMAP Diversity Plus: hDFCGF Assay for Collagen III Biomarker Activity (AID 2283056); details: primary human foreskin fibroblasts; actives raise or lower the signal
How it was run: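 hDFCGF primary human dermal fibroblasts; 24 h chemical exposure; collagen III by ELISA; bidirectional curve fit vs DMSO baseline (gain or loss of signal).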

[8] = read-out: Epidermal growth factor receptor (EGFR), EGFR (gene 1956); assay: BSK_hDFCGF_EGFR: BioMAP Diversity Plus: hDFCGF Assay for Epidermal growth factor receptor (EGFR) Biomarker Activity (AID 2283057); details: primary human foreskin fibroblasts; actives raise or lower the signal
How it was run: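 Measured by ELISA: EGFR levels on primary human foreskin fibroblasts 24 h after chemical treatment, analysed relative to DMSO with bidirectional fitting.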

[9] = read-out: Macrophage colony-stimulating factor (MCSF), CSF1 (gene 1435); assay: BSK_hDFCGF_MCSF: BioMAP Diversity Plus: hDFCGF Assay for Macrophage colony-stimulating factor (MCSF) Biomarker Activity (AID 2283060); details: primary human foreskin fibroblasts; actives raise or lower the signal
How it was run: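 ELISA read-out of M-CSF in human dermal foreskin fibroblast cultures, 24 h after chemical dosing; gain or loss of signal fitted bidirectionally relative to DMSO baseline.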

[10] = BSK_hDFCGF_SRB: Viability Assessment in the BioMAP Diversity Plus: hDFCGF Assay (AID 2283061); details: primary human foreskin fibroblasts;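 note: cells exposed to compound for 24 h before the read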
How it was run: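 Primary human foreskin fibroblasts; 24 h post-dose; fixed 10% TCA, stained 0.1% SRB, A560 read; total protein as overt cytotoxicity measure; curves fit bidirectionally vs DMSO control.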

[11] = read-out: TIMP metallopeptidase inhibitor 1 (TIMP1), TIMP1 (gene 7076); assay: BSK_hDFCGF_TIMP1: BioMAP Diversity Plus: hDFCGF Assay for TIMP metallopeptidase inhibitor 1 (TIMP1) Biomarker Activity (AID 2283062); details: primary human foreskin fibroblasts; actives raise or lower the signal
How it was run: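 ELISA readout of TIMP-1 from human dermal foreskin fibroblast cultures 24 h post-dosing. Curves were fitted in both directions against DMSO baseline, with SRB total-protein staining in parallel cultures as a cytotoxicity check.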

[12] = read-out: Monokine induced gamma interferon (MIG), CXCL9 (gene 4283); assay: BSK_hDFCGF_MIG: BioMAP Diversity Plus: hDFCGF Assay for Monokine induced gamma interferon (MIG) Biomarker Activity (AID 2283063); details: primary human foreskin fibroblasts; actives raise or lower the signal
How it was run: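 Fibroblasts (human foreskin, primary) dosed, 24 h, MIG by ELISA; fit bidirectional vs DMSO.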

[13] = read-out: Matrix Metallopeptidase 1 (MMP1), MMP1 (gene 4312); assay: BSK_hDFCGF_MMP1: BioMAP Diversity Plus: hDFCGF Assay for Matrix Metallopeptidase 1 (MMP1) Biomarker Activity (AID 2283064); details: primary human foreskin fibroblasts; actives raise or lower the signal
How it was run: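 Primary human foreskin fibroblasts in the hDFCGF system were dosed with test chemical, and MMP1 was measured by ELISA 24 h later. Values come from bidirectional curve fitting against the DMSO baseline.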

[14] = read-out: Vascular cell adhesion molecule 1 (VCAM1), VCAM1 (gene 7412); assay: BSK_hDFCGF_VCAM1: BioMAP Diversity Plus: hDFCGF Assay for Vascular cell adhesion molecule 1 (VCAM1) Biomarker Activity (AID 2283065); details: primary human foreskin fibroblasts; actives raise or lower the signal;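 note: VCAM-1 protein level quantified by ELISA after 24 h chemical exposure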
How it was run: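 ELISA read-out of VCAM-1 on human skin fibroblasts, 24 h post-dose; gain or loss of signal fitted bidirectionally against DMSO baseline.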

[15] = read-out: Plasminogen activator inhibitor-1 (PAI1), SERPINE1 (gene 5054); assay: BSK_hDFCGF_PAI1: BioMAP Diversity Plus: hDFCGF Assay for Plasminogen activator inhibitor-1 (PAI1) Biomarker Activity (AID 2283066); details: primary human foreskin fibroblasts; actives raise or lower the signal
How it was run: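 PAI-1 levels, determined by ELISA, served as the endpoint in human foreskin fibroblast cultures exposed to compound for 24 h, with DMSO as baseline.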

[16] = read-out: Intercellular Adhesion Molecule 1 (ICAM1), ICAM1 (gene 3383); assay: BSK_KF3CT_ICAM1: BioMAP Diversity Plus: KF3CT Assay for Intercellular Adhesion Molecule 1 (ICAM1) Biomarker Activity (AID 2283067); details: primary human keratinocytes with fibroblasts; actives raise or lower the signal
How it was run: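 ELISA readout of ICAM-1; KF3CT human skin co-culture (keratinocytes + foreskin fibroblasts), 24 h post-dose; gain/loss fit vs DMSO baseline.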

[17] = read-out: Interferon-gamma inducible Protein 10 (IP10), CXCL10 (gene 3627); assay: BSK_KF3CT_IP10: BioMAP Diversity Plus: KF3CT Assay for Interferon-gamma inducible Protein 10 (IP10) Biomarker Activity (AID 2283068); details: primary human keratinocytes with fibroblasts; actives raise or lower the signal
How it was run: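 ELISA read-out of IP-10 after 24 h chemical dosing of human skin primary co-culture (keratinocytes, foreskin fibroblasts). Gain or loss of signal relative to DMSO, bidirectional curve fit.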

[18] = BSK_KF3CT_SRB: Viability Assessment in the BioMAP Diversity Plus: KF3CT Assay (AID 2283069); details: primary human keratinocytes with fibroblasts;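 note: total protein by sulforhodamine B staining as a cytotoxicity measure; read 24 h after compound addition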
How it was run: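 Human primary keratinocyte plus foreskin fibroblast co-culture exposed to chemicals for 24 h. Total protein measured by 0.1% sulforhodamine B staining after 10% TCA fixation, read at 560 nm; bidirectional fitting versus DMSO baseline.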

[19] = read-out: Interleukin-8 (IL8), CXCL8 (gene 3576); assay: BSK_hDFCGF_IL8: BioMAP Diversity Plus: hDFCGF Assay for Interleukin-8 (IL8) Biomarker Activity (AID 2283058); details: primary human foreskin fibroblasts; actives raise or lower the signal
How it was run: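 ELISA read-out of IL-8 from primary human foreskin fibroblast cultures taken 24 h after dosing; values are bidirectional fits relative to DMSO vehicle.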

[20] = BSK_hDFCGF_Proliferation: Cell Proliferation Assessment in the BioMAP Diversity Plus: hDFCGF Assay (AID 2283059); details: primary human foreskin fibroblasts;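 note: curves fitted for both rise and fall of signal versus DMSO baseline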
How it was run: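 Sub-confluent human foreskin fibroblast cultures receive test chemical […]. Relative cell number is quantified by sulforhodamine B staining (0.1%, after 10% TCA fixation) at 560 nm, with bidirectional fitting referenced to DMSO.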

Measured: AC50

FC(F)(F)C(F)(F)C(F)(F)C(F)(F)C(F)(F)CCI
active: [4] 22.2 µM | [9] 23.4 µM | [12] 30 µM | [13] 8.91 µM | [14] 38.6 µM and 32.6 µM
inactive: [1] | [2] | [3] | [4] | [5] | [6] | [7] | [8] | [9] | [10] | [11] | [12] | [13] | [15] | [16] | [17] | [18]

C=CC(=O)OCC(F)(F)C(F)(F)C(F)(F)C(F)(F)COC(=O)C=C
active: [1] 43 µM and 43.7 µM | [3] 52.7 µM and 47.5 µM | [4] 8.28 µM and 8.38 µM | [5] 48.9 µM and 50 µM | [6] 17.7 µM and 19.7 µM | [8] 30 µM | [9] 5.29 µM and 5.49 µM | [10] 8.52 µM and 8.25 µM | [11] 8.88 µM and 9.2 µM | [12] 3.49 µM and 3.32 µM | [13] 17.1 µM and 17.3 µM | [15] 8.89 µM and 8.86 µM | [16] 23 µM and 24.1 µM | [17] 19.3 µM and 20.9 µM | [18] 41.7 µM and 43.2 µM
inactive: [2] | [7] | [8]

CCCCCCCCCCCCCCCC[N+](C)(C)Cc1ccccc1
inactive: [2] | [8]
active: [1] 5.23 µM | [3] 7.36 µM | [4] 2.56 µM | [5] 7.8 µM | [6] 4.2 µM | [7] 666 nM | [19] 3.86 µM | [9] 1.97 µM | [10] 5.13 µM | [11] 1.71 µM | [12] 3.62 µM | [13] 4.17 µM | [14] 1.91 µM | [15] 1.52 µM | [16] 6.06 µM | [17] 3.64 µM | [18] 5.1 µM

OCCCC(F)(F)C(F)(F)C(F)(F)C(F)(F)C(F)(F)C(F)(F)C(F)(F)F
active: [1] 22.6 µM and 25.1 µM | [3] 20.8 µM | [4] 11.8 µM and 14 µM | [5] 24.5 µM and 45 µM | [6] 26.2 µM and 41.2 µM | [7] 11.6 µM and 14.6 µM | [8] 9.95 µM | [19] 17.8 µM and 20.8 µM | [20] 6.74 µM and 7.22 µM | [9] 15.6 µM and 16.6 µM | [10] 18.3 µM and 17.2 µM | [11] 14.6 µM and 14.4 µM | [12] 16.3 µM and 14.6 µM | [13] 13 µM and 15 µM | [14] 11 µM and 9.2 µM | [15] 15.3 µM and 14.9 µM | [16] 28.3 µM and 47.3 µM | [17] 23.9 µM and 49.7 µM | [18] 24.2 µM and 49 µM
inactive: [2] | [3] | [8]
